Source: PubChem BioAssay (Tox21)
Where “and” joins values, the source holds several entries; their conditions need not be identical. Identical values can stand only once. Records with an inconclusive call do not appear. Where a call stands in place of a potency, no number is given. Where a structure was tested more than once in an assay, its records may differ in their call. Calls of active or inactive are those of the source. Unless noted, the call rests on the fitted dose curve.

Legend:
[1] = Nuclear factor erythroid 2-related factor 2/antioxidant responsive element (Nrf2/ARE) small molecule agonists: qHTS cell viability counter screen in human keratinocytes (AID 1919968; active means well fitted curve in the direction sought with a large enough effect in the repeat runs; an effect the other way counts as inactive or inconclusive; further: nearly all actives have a fitted effect of over 55% in size)
Method in brief: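 KeratinoSens HaCaT cells, 1,500/well, preincubated 5 h, then exposed to compounds in DMSO for 23 h at 37 C/5% CO2. Viability read as CellTiter-Fluor fluorescence after 1 h, in the same wells as the ARE-luciferase read.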

[2] = Nuclear factor erythroid 2-related factor 2/antioxidant responsive element (Nrf2/ARE) small molecule agonists: luciferase reporter gene qHTS assay in human keratinocytes (AID 1919969); further: nearly all actives have a fitted effect of over 35% in size
[3] = molecular target: KiSS-1 receptor (Homo sapiens) (UniProt Q969F8); test: Human kisspeptin (KISS1R) small molecule agonists, calcium flux assay in KISS1R-HEK293 cells (AID 1920064; active means well fitted curve in the direction sought with a large enough effect in the repeat runs; an effect the other way counts as inactive or inconclusive)
Method in brief: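 HEK293 cells stably expressing human KISS1R were loaded with calcium dye for 1 h at 37 C, then given compound; fluorescence (Ex/Em 480/540) was read kinetically for 3 min. Fifteen concentrations, triplicate.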

[4] = p53 small molecule agonists, cell-based qHTS assay with human liver microsomes (AID 1963577)
Method in brief: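 p53RE-bla reporter cells were pre-incubated 5 h at 37 C, then treated with compounds plus human liver microsomes (0.5 mg/mL final) and NADPH (0.5 mg/mL final) for 16 h at 37 C. Beta-lactamase activity was read by LiveBLAzer fluorescence after 2 h at room temperature.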

[5] = p53 small molecule agonists, cell-based qHTS assay with rat liver microsomes (AID 1963578)
Method in brief: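 p53RE-bla cells were exposed to compounds together with rat liver microsomes (0.5 mg/mL final) and NADPH (0.5 mg/mL final) for 16 h at 37 C, then read by LiveBLAzer beta-lactamase fluorescence after 2 h at room temperature.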

[6] = p53 small molecule agonists, cell-based qHTS assay with human liver microsomes: qHTS cell viability counter screen (AID 1963579); further: nearly all actives have a fitted effect of over 45% in size
Method in brief: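 p53RE-bla cells (4,000/well) were pre-incubated 5 h at 37 C, then given compounds in DMSO plus human liver microsomes (0.5 mg/mL final) and NADPH (0.5 mg/mL final) for 16 h at 37 C. Viability was read by CellTiter-Glo luminescence.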

[7] = p53 small molecule agonists, cell-based qHTS assay with rat liver microsomes: qHTS cell viability counter screen (AID 1963580); further: nearly all actives have a fitted effect of over 45% in size
Method in brief: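 p53RE-bla HCT-116 cells (4,000/well) rested 5 h at 37 C, then given Tox21 compounds in DMSO with rat liver microsomes (0.5 mg/mL final) plus NADPH (0.5 mg/mL final) for 16 h at 37 C. Viability read by CellTiter-Glo luminescence after 30 min at room temperature.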

[8] = p53 small molecule agonists, cell-based qHTS assay: qHTS cell viability counter screen (AID 1963581); further: nearly all actives have a fitted effect of over 45% in size
Method in brief: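 p53RE-bla HCT-116 cells, compounds added 5 h after plating and incubated 16 h at 37 C. Cytotoxicity measured in the same wells as intracellular ATP by CellTiter-Glo luminescence after 30 min at room temperature.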

[9] = molecular target: 5-hydroxytryptamine receptor 2A (Homo sapiens) (UniProt P28223); test: 5-hydroxytryptamine receptor 2A (HTR2A) small molecule antagonists, cell-based qHTS assay (AID 1963586); further: nearly all actives have a fitted effect of over 45% in size
Method in brief: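 Antagonist-mode intracellular calcium assay: DOI (4 nM) added after 5 min compound pre-incubation at room temperature to dye-loaded HTR2A-CHO cells. Fluorescence followed for 3 min, sampled every second.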

[10] = molecular target: 5-hydroxytryptamine receptor 2A (Homo sapiens) (UniProt P28223); test: 5-hydroxytryptamine receptor 2A (HTR2A) small molecule agonists, cell-based qHTS assay (AID 1963587); further: nearly all actives have a fitted effect of over 30% in size
Method in brief: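 HTR2A-CHO cells, plated 18 h at 37 C/5% CO2, dye-loaded 1 h at 37 C; compounds in DMSO added by pin tool (agonist mode). Intracellular calcium flux read as kinetic fluorescence on FDSS over 2 min at 1 s intervals.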

[11] = molecular target: Muscarinic acetylcholine receptor M1 (Homo sapiens) (UniProt P11229); test: Cholinergic receptor muscarinic 1 (CHRM1) small molecule antagonists, cell-based qHTS assay (AID 1963588); further: nearly all actives have a fitted effect of over 40% in size
Method in brief: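 CHRM1-CHO calcium-flux assay, antagonist mode. Cells were seeded 18 h, dye-loaded 1 h at 37 C and given compound for 5 min at RT, then acetylcholine was added at 50nM. FDSS fluorescence was read 3 min; 15 concentrations, three runs.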

[12] = molecular target: Muscarinic acetylcholine receptor M1 (Homo sapiens) (UniProt P11229); test: Cholinergic receptor muscarinic 1 (CHRM1) small molecule agonists, cell-based qHTS assay (AID 1963589); further: nearly all actives have a fitted effect of over 35% in size
Method in brief: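 CHO cells stably expressing human CHRM1 were loaded with calcium dye for 1 h at 37 C, then compound was added in agonist mode. Intracellular calcium fluorescence was followed kinetically at 1 s intervals. Fifteen concentrations were tested in three independent runs.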

[13] = cAMP Responsive Elements (CRE) small molecule agonists, cell-based qHTS assay (AID 1963590)
Method in brief: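 CRE-bla HEK 293T cells, 2,000/well in DMEM with 10% dialyzed FBS and 25 mM HEPES, pre-incubated 18 h at 37 C, then exposed to compound 3 h at 37 C. Beta-lactamase reporter read with LiveBLAzer B/G FRET substrate after 2 h at room temperature.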

[14] = cAMP Responsive Elements (CRE) small molecule antagonists, cell-based qHTS assay (AID 1963591; active means well fitted inhibition curve with a large enough effect in the signal ratio in the repeat runs, not every such curve was filed as active; the % refers to the signal ratio)
Method in brief: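 CRE-bla HEK293T cells plated 18 h, then given compound plus NKH477 at 0.25 uM final for 3 h at 37C. Beta-lactamase reporter read with LiveBLAzer B/G FRET substrate after 2 h at room temperature.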

[15] = molecular target: Beta-2 adrenergic receptor (Homo sapiens) (UniProt P07550); test: Adrenergic beta2 receptor (ADRB2) small molecule antagonists, cell-based qHTS assay (AID 1963592); further: nearly all actives have a fitted effect of over 50% in size; further: potency means the concentration at half of the fitted maximal effect
Method in brief: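 Cells (CHO, stable ADRB2 overexpression) incubated 18-20hr at 37C; compounds added from DMSO; agonist mix (1nM isoproterenol, 100uM IBMX, 25uM Ro-20-1724) added; 0.5hr RT; d2-cAMP and anti-cAMP-cryptate added; 1hr RT; 665/615 nm read.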

[16] = molecular target: Beta-2 adrenergic receptor (Homo sapiens) (UniProt P07550); test: Adrenergic beta2 receptor (ADRB2) small molecule agonists, cell-based qHTS assay (AID 1963593);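 further: CHO cells stably overexpressing human ADRB2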
Method in brief: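 CHO cells stably over-expressing ADRB2 were plated overnight at 37C, then dosed with compounds plus a stimulation mix containing 100uM IBMX and 25uM Ro-20-1724 for 0.5hr at room temperature. cAMP was measured by HTRF competition, 1hr.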

[17] = molecular target: D(2) dopamine receptor (Homo sapiens) (UniProt P14416); test: Dopamine D2 receptor (DRD2) small molecule agonists, cell-based qHTS assay (AID 1963594); further: nearly all actives have a fitted effect of over 35% in size; further: potency means the concentration at half of the fitted maximal effect
Method in brief: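 HEK293 cells stably expressing DRD2 were cultured 24 h at 37 C, then given Ro20-1724 (0.1 mM final) and compounds for 10 min at room temperature. NKH477 (200nM) was then added for 30 min. cAMP was read by HTRF.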

[18] = molecular target: D(2) dopamine receptor (Homo sapiens) (UniProt P14416); test: Dopamine D2 receptor (DRD2) small molecule antagonists, cell-based qHTS assay (AID 1963595; active means well fitted inhibition curve with a large enough effect in the signal ratio in the repeat runs, with a control signal flat; the % refers to the signal ratio; further: potency means the concentration at half of the fitted maximal effect)
Method in brief: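 Stable D2 receptor HEK293 line, 24 h after seeding. Compound preincubated 10 min, then quinpirole (12 nM) with forskolin analogue NKH477 (200 nM), 30 min, room temperature. Detection by time-resolved FRET of cAMP.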

[19] = G protein-coupled receptor (GPCR) small molecule agonists, calcium flux assay: HEK293 wild type cell line counter screen (AID 1920065)
Method in brief: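 Wild-type HEK293 cells plated 18 h, loaded with calcium dye 1 h at 37 C, then compounds added in agonist mode (ATP as positive control). Kinetic fluorescence Ex/Em 480/540 recorded 3 min at 1 sec intervals; 15 concentrations, triplicate.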

[20] = p53 small molecule agonists, cell-based qHTS assay (AID 1963582; active means well fitted activation curve with a large enough effect in the signal ratio in the repeat runs, not every such curve was filed as active; the % refers to the signal ratio)
Method in brief: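 p53RE-bla reporter cells, compounds added in DMSO after 5 h plating, incubated 16 h at 37 C. Beta-lactamase read via 2 h room-temperature LiveBLAzer B/G FRET substrate, fluorescence intensity.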

D(2) dopamine receptor (Homo sapiens), sequence (P14416 whole entry, looked up): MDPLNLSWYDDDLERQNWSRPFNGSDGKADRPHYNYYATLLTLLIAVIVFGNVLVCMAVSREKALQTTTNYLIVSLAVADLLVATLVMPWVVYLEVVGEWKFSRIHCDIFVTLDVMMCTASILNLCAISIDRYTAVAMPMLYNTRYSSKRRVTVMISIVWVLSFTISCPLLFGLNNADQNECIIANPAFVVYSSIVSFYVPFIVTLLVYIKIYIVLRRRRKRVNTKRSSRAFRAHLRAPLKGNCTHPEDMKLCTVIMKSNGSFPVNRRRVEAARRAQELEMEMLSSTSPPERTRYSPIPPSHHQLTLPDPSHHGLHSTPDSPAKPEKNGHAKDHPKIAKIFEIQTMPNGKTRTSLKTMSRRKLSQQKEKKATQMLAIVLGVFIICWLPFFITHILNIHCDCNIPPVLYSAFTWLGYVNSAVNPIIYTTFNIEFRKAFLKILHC
Beta-2 adrenergic receptor (Homo sapiens), sequence (P07550 whole entry, looked up): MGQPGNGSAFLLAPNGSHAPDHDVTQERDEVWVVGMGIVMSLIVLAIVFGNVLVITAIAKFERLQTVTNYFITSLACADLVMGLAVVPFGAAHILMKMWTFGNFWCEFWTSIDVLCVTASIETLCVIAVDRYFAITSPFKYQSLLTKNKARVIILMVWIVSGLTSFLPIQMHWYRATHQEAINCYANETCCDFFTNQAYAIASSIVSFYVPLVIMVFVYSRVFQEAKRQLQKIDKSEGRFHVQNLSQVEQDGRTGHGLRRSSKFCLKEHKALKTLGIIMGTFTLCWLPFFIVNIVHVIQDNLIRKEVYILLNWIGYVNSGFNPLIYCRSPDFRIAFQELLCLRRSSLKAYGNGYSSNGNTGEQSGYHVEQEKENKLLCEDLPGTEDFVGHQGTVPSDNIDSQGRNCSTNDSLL
5-hydroxytryptamine receptor 2A (Homo sapiens), sequence (P28223 whole entry, looked up): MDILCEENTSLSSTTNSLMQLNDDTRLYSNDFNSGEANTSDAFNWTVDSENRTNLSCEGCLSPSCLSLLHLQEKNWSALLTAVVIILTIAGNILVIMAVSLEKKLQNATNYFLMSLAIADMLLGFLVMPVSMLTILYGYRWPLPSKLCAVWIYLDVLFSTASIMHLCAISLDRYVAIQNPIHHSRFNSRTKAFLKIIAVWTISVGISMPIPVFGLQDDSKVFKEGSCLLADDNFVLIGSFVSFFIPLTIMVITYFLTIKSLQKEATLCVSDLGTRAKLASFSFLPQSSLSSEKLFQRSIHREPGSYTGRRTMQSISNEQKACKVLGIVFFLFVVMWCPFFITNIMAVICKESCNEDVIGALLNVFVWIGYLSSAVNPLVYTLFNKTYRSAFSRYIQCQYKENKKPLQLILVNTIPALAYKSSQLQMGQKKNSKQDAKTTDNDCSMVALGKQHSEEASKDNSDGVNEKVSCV
KiSS-1 receptor (Homo sapiens), sequence (Q969F8 whole entry, looked up): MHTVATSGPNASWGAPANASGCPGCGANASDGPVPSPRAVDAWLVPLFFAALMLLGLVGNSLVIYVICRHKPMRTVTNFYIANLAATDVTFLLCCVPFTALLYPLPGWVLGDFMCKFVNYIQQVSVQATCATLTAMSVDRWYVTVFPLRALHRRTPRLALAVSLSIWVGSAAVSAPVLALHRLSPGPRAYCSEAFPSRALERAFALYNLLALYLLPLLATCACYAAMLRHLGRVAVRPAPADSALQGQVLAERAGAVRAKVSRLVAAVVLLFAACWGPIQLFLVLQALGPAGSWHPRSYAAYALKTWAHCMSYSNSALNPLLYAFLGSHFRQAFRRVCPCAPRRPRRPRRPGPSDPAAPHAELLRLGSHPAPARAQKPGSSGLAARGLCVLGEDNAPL
Muscarinic acetylcholine receptor M1 (Homo sapiens), sequence (P11229 whole entry, looked up): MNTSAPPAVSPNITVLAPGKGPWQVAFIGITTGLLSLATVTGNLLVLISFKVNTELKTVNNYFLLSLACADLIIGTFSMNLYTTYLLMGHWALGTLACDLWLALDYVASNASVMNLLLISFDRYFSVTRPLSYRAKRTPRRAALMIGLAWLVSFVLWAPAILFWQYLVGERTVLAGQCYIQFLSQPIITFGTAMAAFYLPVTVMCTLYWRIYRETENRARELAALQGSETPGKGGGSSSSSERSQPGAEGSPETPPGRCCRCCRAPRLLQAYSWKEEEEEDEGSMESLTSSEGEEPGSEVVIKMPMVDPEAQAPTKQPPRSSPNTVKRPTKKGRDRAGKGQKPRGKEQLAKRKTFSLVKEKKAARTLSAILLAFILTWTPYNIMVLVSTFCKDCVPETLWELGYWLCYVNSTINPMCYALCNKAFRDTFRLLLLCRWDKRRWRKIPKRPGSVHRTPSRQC

| Structure (SMILES) | Potency [1] | Potency [2] | Potency [3] | Potency [4] | Potency [5] | Potency [6] | Potency [7] | Potency [8] | Potency [9] | Potency [10] | Potency [11] | Potency [12] | Potency [13] | Potency [14] | Potency [15] | Potency [16] | Potency [17] | Potency [18] | Potency [19] | Potency [20] |
| --- | --- | --- | --- | --- | --- | --- | --- | --- | --- | --- | --- | --- | --- | --- | --- | --- | --- | --- | --- | --- |
| CCCCCCCCCCCCS | inactive | inactive | inactive | inactive | inactive | inactive | inactive | inactive | inactive | inactive | inactive | inactive | inactive | inactive | inactive | inactive | inactive | inactive | – | – |
| COC(=O)c1cccc(C(=O)OC)c1 | inactive | inactive | inactive | inactive | – | – | inactive | inactive | inactive | inactive | inactive | inactive | inactive | inactive | inactive and 15.4 µM (active) | – | inactive | inactive | inactive | inactive |
| CNC[C@H](O)c1cccc(O)c1 | inactive | – | inactive | inactive | inactive | inactive | – | inactive | inactive | inactive | – | inactive | – | inactive | inactive | – | inactive | 61.1 µM (active) and 29.8 µM (active) | inactive | inactive |
| Cc1ccc(S(=O)(=O)NCl)cc1 | inactive | – | inactive | inactive | inactive | – | inactive | inactive | inactive | inactive | inactive | inactive | inactive | inactive | inactive | – | – | inactive | inactive | inactive |
| CC(C)(N)CO | inactive | – | inactive | inactive | inactive | inactive | inactive | inactive | – | inactive | inactive | inactive | inactive | inactive | inactive | – | inactive | inactive | inactive | inactive |
| CCCCC(CC)COC(=O)c1ccc(N(C)C)cc1 (stereo unspecified) | inactive | – | inactive | inactive | inactive | inactive | inactive | – | inactive | inactive | inactive | inactive | inactive | inactive | inactive | inactive | inactive | inactive | inactive | inactive |
| CC(COc1ccccc1)N(CCCl)Cc1ccccc1 (stereo unspecified) | inactive | – | inactive | inactive | inactive | inactive | inactive | – | – | inactive | inactive | inactive | inactive | inactive | inactive | inactive | 13.2 µM (active) and 7.22 µM (active) | inactive | inactive | inactive |
| CCC(O)OC(O)CC (stereo unspecified) | inactive | – | inactive | inactive | inactive | inactive | inactive | inactive | – | inactive | inactive | inactive | inactive | inactive | inactive | inactive | inactive | inactive | inactive | inactive |
| CCOC(=O)/C=C\C(=O)OCC | inactive | – | inactive | inactive | inactive | inactive | – | inactive | inactive | inactive | inactive | inactive | inactive | inactive | inactive | inactive | inactive | inactive | inactive | inactive |
| Nc1ccc(C(=O)O)cc1 | inactive | – | inactive | inactive | inactive | inactive | inactive | inactive | inactive | – | inactive | inactive | inactive | inactive | inactive | inactive | inactive | inactive | inactive | inactive |
| CCc1cccc(C)c1N | inactive | – | inactive | inactive | inactive | inactive | inactive | – | inactive | inactive | inactive | inactive | inactive | inactive | inactive | inactive | inactive | inactive | inactive | inactive |
| O=C(O)c1cccc([N+](=O)[O-])c1 | inactive | – | inactive | inactive | inactive | inactive | inactive | inactive | inactive | inactive | inactive | inactive | inactive | inactive | inactive | – | inactive | inactive | inactive | inactive |
| O=[N+]([O-])c1ccccc1C(F)(F)F | inactive | – | inactive | inactive | inactive | inactive | inactive | inactive | inactive | inactive | inactive | inactive | inactive | inactive | – | inactive | inactive | inactive | inactive | inactive |
